IDE act = human IDE activators in live cells, primary screen, fluorescence polarization, HEK cells, FAbeta-B substrate; FAbeta-B cleavage; 0% vehicle, 100% cell-free pure enzyme wells; Insulin-degrading enzyme (Homo sapiens), P14735; 340,000 tested, 0.073% active; activation, % at 5.96 µM;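 active = activation above the mean of all tested compounds plus 3 SD, set per screening campaign, cut at about 17% in these data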
Target sequence (P14735 whole entry, looked up): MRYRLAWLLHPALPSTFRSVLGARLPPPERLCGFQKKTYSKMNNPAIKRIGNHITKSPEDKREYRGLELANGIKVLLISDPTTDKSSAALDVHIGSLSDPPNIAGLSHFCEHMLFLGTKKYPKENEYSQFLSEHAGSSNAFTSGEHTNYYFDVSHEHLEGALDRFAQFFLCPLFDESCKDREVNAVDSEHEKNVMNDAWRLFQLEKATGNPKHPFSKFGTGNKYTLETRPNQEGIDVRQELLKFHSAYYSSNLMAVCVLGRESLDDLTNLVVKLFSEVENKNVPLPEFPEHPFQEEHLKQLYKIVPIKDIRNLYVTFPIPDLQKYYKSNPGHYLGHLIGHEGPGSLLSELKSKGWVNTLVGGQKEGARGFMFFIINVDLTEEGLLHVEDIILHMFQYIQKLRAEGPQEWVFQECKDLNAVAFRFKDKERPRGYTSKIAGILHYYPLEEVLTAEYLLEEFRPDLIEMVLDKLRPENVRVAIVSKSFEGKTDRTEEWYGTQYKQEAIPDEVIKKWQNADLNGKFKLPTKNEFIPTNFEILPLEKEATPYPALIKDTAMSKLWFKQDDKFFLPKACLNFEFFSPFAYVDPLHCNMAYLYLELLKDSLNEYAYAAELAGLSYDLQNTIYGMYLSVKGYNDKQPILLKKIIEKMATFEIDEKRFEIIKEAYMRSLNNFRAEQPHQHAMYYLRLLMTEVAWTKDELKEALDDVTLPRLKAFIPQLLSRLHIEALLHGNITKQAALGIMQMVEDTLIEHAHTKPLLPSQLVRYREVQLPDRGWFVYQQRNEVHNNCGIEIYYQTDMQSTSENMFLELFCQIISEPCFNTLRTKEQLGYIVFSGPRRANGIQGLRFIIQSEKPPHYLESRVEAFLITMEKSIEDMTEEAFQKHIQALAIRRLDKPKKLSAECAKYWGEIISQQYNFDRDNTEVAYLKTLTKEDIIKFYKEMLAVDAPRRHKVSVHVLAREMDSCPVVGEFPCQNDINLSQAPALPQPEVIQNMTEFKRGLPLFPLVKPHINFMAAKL
HDAC3 inh = HDAC3 deacetylase inhibitors, primary screen, biochemical, fluorescence, cell-free homogeneous; AID 2718, 2010; inhibition, % at 8.3 µM; 320,000 tested, 0.15% active; recombinant HDAC3, fluorogenic peptide/trypsin coupled; in the data active = inhibition above about 26%, passing the limit was not always enough
LANA-H2B inh = blockers of LANA interaction with H2A/H2B – biochemical, FP readout, HTS, primary screen | Protein LANA1 (Human herpesvirus 8 type P (isolate GK18)), Q9QR71 | cell-free LANA-H2A/H2B peptide, fluorescence polarization | inhibition, % (test concentration not listed) | 320,000 tested, 0.6% active; in the data active = inhibition mostly above about 10%, no sharp cut-off; inactive = mostly below about 6.7%
Mot1-301 SUMO = yeast Mot1-301 growth rescue at high temperature, primary screen, SUMOylation pathway inhibitor project, S. cerevisiae, ATP luminescence, 38.5C; 320,000 tested, 1% active; growth rescue, % at 18.8 µM; S. cerevisiae Mot1-301 growth rescue; percent above DMSO median, 100 means doubled;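 active = every valid replicate shows activation above 250% relative to neutral control wells; inactive = the rest, any valid replicate at or below 250%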;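 note: OY570 slx delta 5 strain wells were the positive control but not used for scaling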
IDE inh = human IDE inhibitors in live cells, primary screen, fluorescence polarization, HEK cells, FAbetaB substrate; inhibition, % at 5.59 µM; 320,000 tested, 0.41% active; AID 434962, 2010; Insulin-degrading enzyme (Homo sapiens), P14735; FAbetaB cleavage;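 active = percent inhibition above the average of all tested compounds plus 3 SD, set per screening campaign, cut at about 16% in these data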;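 note: IDE supplied by intact live HEK cells; FP after avidin binding of uncleaved biotin substrate so inhibition keeps polarization high; 0% = DMSO wells and 100% = 60 µM reference IDE inhibitor Ii1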
Mot1 SUMO dose = growth restoration of Mot1-301 yeast on galactose, dose response, SUMO pathway inhibitor project, whole organism, S. cerevisiae, ATP luminescence, cherry-picked samples | growth activity, percent, % at 42 µM | 2,300 tested, under 10 active | S. cerevisiae Mot1-301 galactose growth, 24 h; -100 = growth of slx-deleted rescue strain | AID 493004, 2010 | shares compounds with Mot1-301 SUMO;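 active = Signal drops as the depositor expects, and the fitted half-maximal dose is no more than ten times the top valid tested dose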;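 note: more negative values mean stronger growth rescue toward the control strain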
* hit, by the source's call; ? = inconclusive; . = no result shown; ! = a repeat was not active; [ ] = another dose, or the depositor's remark. Rows were chosen to be rich in hits. Some 2.1% of all compounds tested hit in one or more screens of this group.

SMILES	IDE act	HDAC3 inh	LANA-H2B inh	Mot1-301 SUMO	IDE inh	Mot1 SUMO dose
Cc1cc(Br)ccc1SCC(=O)NNC(=O)c1ccco1	4	1	-9	-6	-3	.
CCCCOc1ccc(C(=O)O)cc1	11	-4	5	241	2	.
CN(C)C(CNC(=O)CNC(=O)c1ccc(Br)cc1)c1ccccc1 (stereo not given)	-2	1	-2	599*	4	0
N#CC1=C(SCC(N)=O)NC(=O)CC1c1ccccc1Cl (stereo not given)	4	2	-2	613*	-6	0
O=C1C2CCCCN2C(=O)N1CCCCN1CCN(c2ccccc2Oc2ccccc2)CC1 (stereo not given)	6	?	1	431*	1	0
CNC(=O)OCN1C(=O)C2CC=CCC2C1=O (stereo not given)	-6	.	.	.	.	.
CCOc1ccccc1CN1CCNC(=O)C1CC(=O)NCCN1CCOC1=O (stereo not given)	-4	-1	-4	501*	1	1
COc1cccc(CNC(=O)CCCn2nc(C)c3c(C)n(-c4ccccc4)nc3c2=O)c1	-4	-6	6	531*	1	0
COc1cc2nc(CN(C)Cc3ccc(SC)cc3)[nH]c(=O)c2cc1OC	4	5	14	2	2	.
COc1ccc(CCN2CC(C(=O)N(C)CC(=O)Nc3cccc(F)c3)CC2=O)cc1OC (stereo not given)	0	.	2	451*	1	0
C#CCOCCOCCOCCNc1nc(N2CCN(C(=O)CCCCCCCCCCNC(=O)Cn3cc(C[C@@H](C)O)nn3)CC2)nc(N2CCN(C(=O)CCCCCCCCCCNC(=O)[C@@H]([C@H](C)O)n3cc(C)nn3)CC2)n1	3	16	3	-10	4	.
CC(=O)c1cccc(CN2CCCC(N3CCN(c4ccccc4F)CC3)C2)c1 (stereo not given)	2	2	-1	796*	4	0
CCOC(=O)C1=C[C@]2(CC)CCCN3CCc4c(n1c1ccccc41)[C@@H]32	4	-3	19*!	617*!	2	0
O=C1/C(=C/c2ccccc2)SC(=S)N1CC(=O)N1CCCCC1c1cccnc1 (stereo not given)	6	5	3	140	3	.
COc1ccc(C(=O)NC(CCSC)C(=O)NC2CC2)cc1 (stereo not given)	-2	3	5	-7	3	.
Cc1ccc(N2C(=O)c3cccc4c(N5CCN(C)CC5)ccc(c34)C2=O)c2cccnc12	.	-1	14	702*	0	-1
CCCN1C(=O)c2[nH]nc(-c3cc(Cl)c(C)cc3O)c2C1c1ccc(O)c(OC)c1 (stereo not given)	-3	7	5	571*	0	0
CCOc1ccc(N=C2NC(=O)S/C2=C\c2ccc(N(C)C)cc2)cc1	-13	-3	4	80	13	.
Cc1cc2nc(SCCOC(=O)Nc3ccccc3)nc(C)c2cc1C	11	.	-5	5	4	.
CCOc1ccc(NC(=O)CS(=O)CC(=O)N(CC(=O)NC(C)(C)C)C2CCCC2)cc1 (stereo not given)	4	-16	3	-4	-12	.
CC1=C(C(=O)N2CCOCC2)C(c2ccc(O)cc2)NC(=S)N1 (stereo not given)	2	-1	3	583*	3	0
Cc1cc(CN2CCC(N3CCC(C(=O)NC4CC4)CC3)CC2)cc(C)c1O	2	-2	-9	-8	0	.
COc1ccc(OC(=O)c2cccc(S(=O)(=O)N3CC(C)OC(C)C3)c2)cc1 (stereo not given)	2	.	.	.	-6	.
Cc1nn(C)cc1CNC(=O)C1CCC(=O)N(Cc2cccc(C(F)(F)F)c2)C1 (stereo not given)	3	-2	-3	375*	2	0
CC1=CC2=NC(=O)/C(=C\c3cc(C)n(-c4ccccc4)c3C)C(=N)N2O1	2	-5	2	511*	1	-1
SMILES	IDE act	HDAC3 inh	LANA-H2B inh	Mot1-301 SUMO	IDE inh	Mot1 SUMO dose
Cc1cc(SCC(=O)OCC(=O)N(C)c2ccccc2)nc2ccccc12	2	9	-2	16	0	.
Cc1cc(C)n(-c2ccc(C(=O)C(C#N)c3nc4ccccc4n3C)cc2)n1 (stereo not given)	0	-6	-2	775*	2	0
C/C(=N/Nc1ccc([N+](=O)[O-])cc1)c1c[nH]c2ccccc12	3	-1	-3	149	.	.
O=C(CCn1ccc2cc(S(=O)(=O)N3CCCC3)ccc21)NCCc1ccccc1	-3	-2	0	-3	0	.
O=C(O)C1C2CCCCC2=C2CCCCC2C1C(=O)c1ccccc1 (stereo not given)	5	-6	8	394*	-2	0
CCCN(CC(=O)Nc1ccccc1C)C(=O)CCNC(=O)c1ccccc1Cl	-2	2	5	-6	5	.
Cc1cc(C)c(C)c(S(=O)(=O)N2CCC(C(=O)N3CC(C)CC(C)C3)CC2)c1C (stereo not given)	6	1	1	0	4	.
COc1ccc(NC(=O)C2CCCN2S(=O)(=O)c2cccc3cccnc23)cc1OC (stereo not given)	-1	0	-10	414*	-5	0
Fc1ccc(Nc2nnc(C(F)(F)F)s2)cc1	6	8	-1	94	-3	.
COc1ccc(NC(=O)Cn2c(=O)cnc3ccccc32)cc1S(=O)(=O)N1CCCCC1	-3	3	-2	428*	-2	0
O=C1NC(Cc2c[nH]c3ccccc23)C(=O)N1Cc1ccc(CN2C(=O)NC(Cc3c[nH]c4ccccc34)C2=O)cc1 (stereo not given)	-2	.	-5	572*	2	1
O=C(NCCc1c[nH]c2ccccc12)C(=O)NCC1OCCCN1S(=O)(=O)c1ccc(F)cc1 (stereo not given)	-1	-9	-2	1	-4	.
CCN(CC)CCCN(Cc1cc2cc(OC)ccc2[nH]c1=O)C(=O)Nc1ccc(F)cc1	5	3	-5	463*	5	0
CCCOc1ccccc1C1NC(=O)NC(C)=C1C(=O)OCc1ccccc1 (stereo not given)	-1	8	-2	735*	3	0
Cc1cc(C)c2c(=O)[nH]cnc2n1	-2	7	0	997*	2	0
c1ccc2c(C[C@@H]3CNCCN3CCCCC3CCCCC3)cccc2c1	9	17	-2	402*	3	-3
O=C(COC(=O)COc1ccc(Cl)cc1)Nc1ncc(Br)s1	-1	.	.	.	.	.
COCCn1c(=NC(=O)CSCC(=O)N2CCOCC2)sc2ccccc21	3	1	3	6	-4	.
O=C(Cc1cccs1)Nc1nc(-c2ccccc2)cs1	-6	1	2	.	11	.

Screening data from PubChem.
